Holding throughout (assay): log2 fold change, soluble protein after heating vs DMSO (PISA); higher = thermal stabilisation; K562 lysate, 10 uM; active = over 0.2 and 3.5 SD of the protein, either way, in both replicates (recomputed)
Compound in one assay: CN1CC[C@H](c2c(O)cc(O)c3c(=O)cc(-c4ccccc4Cl)oc23)[C@H](O)C1 [alvocidib]
The essentials:
(§1)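 Log-two fold change in thermal stability relative to solvent controls is reported from duplicates. For each sample, crude K562 extract from dounce-homogenised pellets in PBS pH 7.4 with 1 mM MgCl2, at 1 mg/mL protein, was treated with 10 μM compound for 30 min. Aliquots heated for 3 min across 48°C-58°C were pooled, brought to 0.5% NP-40 at 4°C and cleared at 21,000xg for 90 min. The supernatant was quantified by TMTpro 16plex LC-MS/MS with channel sums equalised.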

Compound in the next assay: CN1CCc2c(c3ccccc3n2Cc2ccc(C(=O)NO)cc2)C1 [Tubastatin A]
Summed up:
as §1

Compound in assay [1]: CNC(=O)C1=CC=CC=C1NC2=NC(=NC=C2Cl)NC3=C(C=C(C=C3)N4CCOCC4)OC
Summed up: as §1

Compound in a further assay: CNC(=O)c1ccc(Nc2ncc(C(F)(F)F)c(NCc3nccnc3N(C)S(C)(=O)=O)n2)cc1 [defactinib]
The essentials:
as §1

Compound in assay [2]: CNc1nc(-c2ccc3c(N)n[nH]c3c2)cc(N2C[C@@H](C(=O)NC3CCCCC3)CC[C@H]2C)n1
Summed up:
as §1

Compound in a further assay: COC(=O)N[C@@H](C)CNc1nccc(-c2cn(C(C)C)nc2-c2cc(Cl)cc(NS(C)(=O)=O)c2F)n1 [encorafenib]
Summed up:
as §1

Compound in assay [3]: COC(=O)[C@H](CCSC)NC(=O)C1=C(C=C(C=C1)NC[C@H](CS)N)C2=CC=CC=C2
The essentials:
as §1

Compound in a further assay: COc1cc(Nc2ncc3c(n2)-c2ccc(Cl)cc2C(c2c(F)cccc2OC)=NC3)ccc1C(=O)O [alisertib]
Summed up:
as §1

Compound in assay [4]: COc1cc2nc(-c3cc(F)ccc3O)nc(N[C@@H]3CNC[C@H]3C(C)(C)O)c2cc1OC
The essentials:
as §1

Compound in a further assay: COc1cc2ncnc(Nc3ccc(F)c(Cl)c3)c2cc1OCCCN1CCOCC1 [gefitinib]
The essentials: as §1

About 8,800 targets were measured; listed, in parts, are those with a hit and a random draw of the rest. About 0.5% of all pairs of compound and target were hits. Values without a mark were called inactive.

From the supplement of paper PMC10849652 come the findings set out here.

Chain of UniProt P09622 (P09622 whole entry, looked up): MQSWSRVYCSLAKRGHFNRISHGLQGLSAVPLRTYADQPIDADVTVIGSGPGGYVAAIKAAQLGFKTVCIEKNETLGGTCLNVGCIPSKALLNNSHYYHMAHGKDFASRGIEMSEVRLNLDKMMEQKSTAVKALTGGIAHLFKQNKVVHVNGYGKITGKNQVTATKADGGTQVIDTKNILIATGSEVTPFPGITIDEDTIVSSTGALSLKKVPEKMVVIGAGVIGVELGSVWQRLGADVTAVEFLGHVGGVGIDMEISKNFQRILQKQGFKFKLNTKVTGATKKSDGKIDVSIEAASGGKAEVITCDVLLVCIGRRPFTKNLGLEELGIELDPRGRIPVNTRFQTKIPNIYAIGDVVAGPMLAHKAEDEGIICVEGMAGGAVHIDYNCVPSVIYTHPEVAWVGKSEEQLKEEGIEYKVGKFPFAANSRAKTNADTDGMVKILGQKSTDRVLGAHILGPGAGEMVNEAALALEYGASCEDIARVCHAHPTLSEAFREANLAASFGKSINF
Chain of UniProt Q9H4E7 (Q9H4E7 whole entry, looked up): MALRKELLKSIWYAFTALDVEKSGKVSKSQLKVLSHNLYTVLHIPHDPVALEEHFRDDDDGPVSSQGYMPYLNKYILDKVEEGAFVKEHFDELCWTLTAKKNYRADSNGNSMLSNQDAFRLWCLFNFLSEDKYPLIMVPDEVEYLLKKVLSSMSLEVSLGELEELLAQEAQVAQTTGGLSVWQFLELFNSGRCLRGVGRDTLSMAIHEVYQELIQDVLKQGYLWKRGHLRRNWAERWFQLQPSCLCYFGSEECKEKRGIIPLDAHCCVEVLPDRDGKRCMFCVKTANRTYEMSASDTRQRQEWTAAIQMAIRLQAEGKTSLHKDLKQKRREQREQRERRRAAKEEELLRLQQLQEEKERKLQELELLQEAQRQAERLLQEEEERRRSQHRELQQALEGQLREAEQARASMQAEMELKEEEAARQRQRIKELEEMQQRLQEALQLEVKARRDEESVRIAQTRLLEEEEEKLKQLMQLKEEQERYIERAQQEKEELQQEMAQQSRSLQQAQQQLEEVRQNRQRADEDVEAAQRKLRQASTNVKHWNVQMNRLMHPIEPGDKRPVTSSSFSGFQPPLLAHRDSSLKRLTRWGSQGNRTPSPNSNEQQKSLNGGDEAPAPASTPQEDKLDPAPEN
Chain of UniProt P30622 (P30622 whole entry, looked up): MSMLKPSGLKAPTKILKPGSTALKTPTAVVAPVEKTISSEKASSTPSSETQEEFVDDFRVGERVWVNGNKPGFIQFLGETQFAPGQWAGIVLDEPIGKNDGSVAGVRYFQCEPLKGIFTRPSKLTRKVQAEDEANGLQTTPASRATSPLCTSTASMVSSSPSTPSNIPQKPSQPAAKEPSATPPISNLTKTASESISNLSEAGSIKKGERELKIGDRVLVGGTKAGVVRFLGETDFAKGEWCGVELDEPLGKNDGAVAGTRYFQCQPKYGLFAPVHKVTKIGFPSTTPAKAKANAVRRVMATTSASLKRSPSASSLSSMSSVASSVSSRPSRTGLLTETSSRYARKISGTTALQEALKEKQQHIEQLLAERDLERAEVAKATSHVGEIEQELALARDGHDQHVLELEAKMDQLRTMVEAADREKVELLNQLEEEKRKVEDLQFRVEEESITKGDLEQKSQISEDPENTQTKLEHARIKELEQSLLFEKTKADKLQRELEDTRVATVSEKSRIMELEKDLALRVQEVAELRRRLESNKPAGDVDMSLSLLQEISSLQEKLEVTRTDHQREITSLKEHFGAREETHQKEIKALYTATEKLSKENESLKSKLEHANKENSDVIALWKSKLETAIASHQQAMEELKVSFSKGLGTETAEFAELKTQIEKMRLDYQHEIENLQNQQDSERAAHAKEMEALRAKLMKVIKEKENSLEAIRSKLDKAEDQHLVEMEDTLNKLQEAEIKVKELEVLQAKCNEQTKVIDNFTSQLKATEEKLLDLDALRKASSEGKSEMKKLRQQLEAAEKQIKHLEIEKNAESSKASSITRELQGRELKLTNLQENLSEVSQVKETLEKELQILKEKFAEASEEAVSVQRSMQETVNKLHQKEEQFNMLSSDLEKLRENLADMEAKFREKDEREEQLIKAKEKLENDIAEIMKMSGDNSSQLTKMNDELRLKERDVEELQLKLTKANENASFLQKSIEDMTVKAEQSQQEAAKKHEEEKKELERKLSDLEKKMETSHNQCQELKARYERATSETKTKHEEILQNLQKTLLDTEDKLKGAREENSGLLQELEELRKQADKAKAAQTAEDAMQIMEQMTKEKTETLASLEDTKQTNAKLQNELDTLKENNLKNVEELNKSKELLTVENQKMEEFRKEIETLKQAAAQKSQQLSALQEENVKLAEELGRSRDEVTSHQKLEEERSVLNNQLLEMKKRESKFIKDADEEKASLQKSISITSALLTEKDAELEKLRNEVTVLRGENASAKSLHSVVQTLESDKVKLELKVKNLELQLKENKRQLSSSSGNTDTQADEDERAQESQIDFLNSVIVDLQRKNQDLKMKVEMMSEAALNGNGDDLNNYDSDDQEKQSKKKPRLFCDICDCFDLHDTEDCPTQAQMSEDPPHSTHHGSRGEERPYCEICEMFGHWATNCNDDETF
Chain of UniProt Q96LJ7 (Q96LJ7 whole entry, looked up): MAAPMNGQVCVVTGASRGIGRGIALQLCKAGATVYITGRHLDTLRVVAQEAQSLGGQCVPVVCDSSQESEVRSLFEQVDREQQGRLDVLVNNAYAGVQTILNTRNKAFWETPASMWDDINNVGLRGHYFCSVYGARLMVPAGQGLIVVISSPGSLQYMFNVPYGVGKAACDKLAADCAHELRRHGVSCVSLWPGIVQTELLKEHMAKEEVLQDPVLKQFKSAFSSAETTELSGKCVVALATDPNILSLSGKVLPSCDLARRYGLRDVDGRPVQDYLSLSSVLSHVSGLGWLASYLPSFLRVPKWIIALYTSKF
Chain of UniProt P29373 (P29373 whole entry, looked up): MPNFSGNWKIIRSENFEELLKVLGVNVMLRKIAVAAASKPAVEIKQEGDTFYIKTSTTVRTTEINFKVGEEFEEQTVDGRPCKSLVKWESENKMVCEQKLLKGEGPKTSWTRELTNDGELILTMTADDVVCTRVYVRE
Chain of UniProt Q7Z401 (Q7Z401 whole entry, looked up): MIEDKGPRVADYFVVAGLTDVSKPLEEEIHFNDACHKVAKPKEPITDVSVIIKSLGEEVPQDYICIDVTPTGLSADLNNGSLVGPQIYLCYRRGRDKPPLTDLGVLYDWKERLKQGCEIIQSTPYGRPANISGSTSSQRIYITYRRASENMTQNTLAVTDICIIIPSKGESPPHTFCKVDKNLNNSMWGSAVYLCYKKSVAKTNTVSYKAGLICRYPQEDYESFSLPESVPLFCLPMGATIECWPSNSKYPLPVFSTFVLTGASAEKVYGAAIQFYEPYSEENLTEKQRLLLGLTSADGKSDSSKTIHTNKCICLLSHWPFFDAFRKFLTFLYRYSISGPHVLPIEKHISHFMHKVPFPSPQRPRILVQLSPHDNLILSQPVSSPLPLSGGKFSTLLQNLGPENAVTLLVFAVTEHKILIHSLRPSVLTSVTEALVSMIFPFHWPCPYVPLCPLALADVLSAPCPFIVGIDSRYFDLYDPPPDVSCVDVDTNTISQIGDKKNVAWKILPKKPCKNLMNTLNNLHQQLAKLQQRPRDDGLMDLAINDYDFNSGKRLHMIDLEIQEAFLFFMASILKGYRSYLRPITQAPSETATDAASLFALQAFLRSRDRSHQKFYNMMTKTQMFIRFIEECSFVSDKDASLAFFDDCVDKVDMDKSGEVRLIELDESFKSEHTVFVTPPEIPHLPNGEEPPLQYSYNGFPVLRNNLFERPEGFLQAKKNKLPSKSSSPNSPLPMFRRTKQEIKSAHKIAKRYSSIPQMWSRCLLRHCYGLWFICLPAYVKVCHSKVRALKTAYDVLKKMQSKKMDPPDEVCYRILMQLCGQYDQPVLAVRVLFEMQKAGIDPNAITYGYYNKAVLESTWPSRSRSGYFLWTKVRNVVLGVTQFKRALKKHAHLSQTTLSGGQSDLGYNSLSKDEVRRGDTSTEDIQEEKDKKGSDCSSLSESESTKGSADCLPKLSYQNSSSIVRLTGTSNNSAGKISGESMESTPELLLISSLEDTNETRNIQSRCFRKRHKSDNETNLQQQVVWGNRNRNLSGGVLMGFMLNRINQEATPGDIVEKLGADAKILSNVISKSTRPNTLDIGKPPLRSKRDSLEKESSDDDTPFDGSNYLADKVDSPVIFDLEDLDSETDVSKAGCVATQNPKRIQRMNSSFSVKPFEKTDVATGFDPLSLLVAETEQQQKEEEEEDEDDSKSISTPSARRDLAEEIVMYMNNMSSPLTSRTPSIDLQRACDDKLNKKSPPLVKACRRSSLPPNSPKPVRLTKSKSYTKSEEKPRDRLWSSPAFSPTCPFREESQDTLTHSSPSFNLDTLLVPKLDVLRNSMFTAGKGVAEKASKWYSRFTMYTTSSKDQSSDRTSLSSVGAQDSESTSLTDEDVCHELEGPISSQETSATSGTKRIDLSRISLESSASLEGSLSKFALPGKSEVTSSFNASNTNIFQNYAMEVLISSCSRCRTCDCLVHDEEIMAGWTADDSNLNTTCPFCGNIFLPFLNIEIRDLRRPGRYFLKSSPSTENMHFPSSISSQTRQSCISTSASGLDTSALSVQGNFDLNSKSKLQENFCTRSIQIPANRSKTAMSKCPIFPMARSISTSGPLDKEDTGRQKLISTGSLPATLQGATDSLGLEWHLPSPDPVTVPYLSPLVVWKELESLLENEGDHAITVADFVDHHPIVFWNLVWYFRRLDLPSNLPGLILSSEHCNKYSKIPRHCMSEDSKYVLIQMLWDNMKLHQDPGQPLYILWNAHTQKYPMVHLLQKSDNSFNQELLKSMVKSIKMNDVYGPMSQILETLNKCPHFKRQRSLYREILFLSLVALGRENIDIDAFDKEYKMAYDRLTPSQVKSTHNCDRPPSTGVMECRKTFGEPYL
Chain of UniProt P04080 (P04080 whole entry, looked up): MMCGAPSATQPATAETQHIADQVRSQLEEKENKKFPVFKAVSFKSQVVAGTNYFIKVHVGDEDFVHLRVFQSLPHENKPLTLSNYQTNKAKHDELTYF

As for CLIP1 isoform 1 (UniProt P30622), the log2 fold change with alvocidib was -0.005; in the assay with Tubastatin A, 0.038; in assay [1], 0.014; with defactinib, -0.006; in assay [2] it was -0.008; in the assay with encorafenib, 0.003. Besides, the log2 fold change in [3] was -0.03; with alisertib, -0.016; in assay [4], 0.014; with gefitinib, 0.001.
CIP2A (UniProt Q8TCG1): the log2 fold change with alvocidib was 0.009; in the assay with Tubastatin A, -0.294 (active); in assay [1] it was -0.015; in the assay with defactinib it was 0.003; in assay [2], -0.074; in the assay with encorafenib it was 0.008. Also, the log2 fold change in assay [3] was 0.053; with alisertib, -0.004; in [4], -0.014; in the assay with gefitinib, -0.018.
On to CHORDC1 (UniProt Q9UHD1), for which the log2 fold change was 0.033 with alvocidib; 0.004 with Tubastatin A; 0.007 in assay [1]; 0 with defactinib; -0.002 in assay [2]; -0.029 with encorafenib. The log2 fold change in [3] was -0.018; with alisertib, -0.012; in assay [4] it was -0.008; in the assay with gefitinib, -0.026.
DHRS1 (UniProt Q96LJ7): the log2 fold change is -0.057 with alvocidib; 0.02 with Tubastatin A; 0.188 in [1]; -0.238 with defactinib; -0.012 in assay [2]; 0.164 in the assay with encorafenib. Further, the log2 fold change in assay [3] is -0.102; with alisertib, 0.059; in [4], 0.028; in the assay with gefitinib, -0.075.
As for CRABP2 (UniProt P29373), the log2 fold change in the assay with alvocidib was -0.025; with Tubastatin A, -0.116; in assay [1], -0.04; with defactinib, -0.015; in assay [2], 0.006; with encorafenib it was -0.209. Also, the log2 fold change in [3] was 0.082; with alisertib it was -0.109; in assay [4] it was -0.018; in the assay with gefitinib, 0.01.
Regarding CTNND1 isoform 3 (UniProt O60716), the log2 fold change with alvocidib was -0.02; with Tubastatin A, -0.159; in [1], 0.019; in the assay with defactinib, 0.045; in assay [2], -0.04; with encorafenib, 0.013. For the same target, the log2 fold change in assay [3] is 0.174; with alisertib it was 0.026; in [4], 0.006; in the assay with gefitinib, -0.023.
Consider DEF6 (UniProt Q9H4E7), for which the log2 fold change with alvocidib was -0.036; with Tubastatin A, -0.154; in assay [1] it was 0.027; in the assay with defactinib it was -0.07; in [2], 0.039; with encorafenib, 0.019. For the same target, the log2 fold change in assay [3] is -0.002; with alisertib, 0.097; in assay [4] it was 0.013; with gefitinib it was -0.01.
With DGCR8 (UniProt Q8WYQ5), the log2 fold change with alvocidib was 0.009; with Tubastatin A, -0.115; in [1], -0.009; in the assay with defactinib, -0.046; in [2], 0.042; with encorafenib, 0.018. For the same target, the log2 fold change in assay [3] is 0.081; with alisertib, 0.022; in assay [4] it was 0.027; with gefitinib it was -0.034.
Take CSDE1 isoform 4 (UniProt O75534): the log2 fold change with alvocidib was 0; with Tubastatin A, -0.104; in [1], 0.01; with defactinib, 0; in assay [2] it was -0.014; with encorafenib, -0.008. Moreover, the log2 fold change in assay [3] was 0.209 (active); in the assay with alisertib, 0.004; in assay [4], -0.021; with gefitinib, -0.014.
For the target DLD (UniProt P09622), the log2 fold change is -0.024 with alvocidib; 0.041 in the assay with Tubastatin A; 0.03 in [1]; -0.02 with defactinib; 0.046 in assay [2]; -0.014 with encorafenib. Besides, the log2 fold change in assay [3] was -0.13; with alisertib, 0; in [4] it was 0.008; with gefitinib, -0.055.
As to CLUH, A0A494C0R8, the log2 fold change with alvocidib was 0.076; in the assay with Tubastatin A, -0.08; in assay [1], -0.015; with defactinib it was -0.184; in assay [2], -0.049; with encorafenib, -0.089. In addition, the log2 fold change in assay [3] was 0.054; in the assay with alisertib, -0.05; in [4], 0.005; in the assay with gefitinib it was 0.138.
Regarding CLIC2 (UniProt O15247), the log2 fold change is 0.002 with alvocidib; -0.002 with Tubastatin A; 0.034 in assay [1]; 0.03 with defactinib; 0.024 in assay [2]; -0.016 with encorafenib. In addition, the log2 fold change in assay [3] is 0.018; in the assay with alisertib it was 0.02; in assay [4] it was -0.014; with gefitinib it was -0.038.
Regarding DOCK7 (UniProt Q96N67), the log2 fold change with alvocidib was 0.007; with Tubastatin A, -0.238; in [1], 0.006; in the assay with defactinib it was -0.014; in assay [2], -0.035; with encorafenib it was 0.006. For the same target, the log2 fold change in [3] was 0.038; with alisertib, 0.032; in assay [4], 0.026; in the assay with gefitinib, 0.017.
Take DENND4A isoform 2 (UniProt Q7Z401): the log2 fold change is -0.067 with alvocidib; -0.141 with Tubastatin A; -0.024 in assay [1]; 0.077 with defactinib; -0.001 in assay [2]; 0.013 with encorafenib. Besides, the log2 fold change is 0.032 in assay [3], -0.018 with alisertib, 0.17 in assay [4] and -0.041 with gefitinib.
In the case of CSTB (UniProt P04080), the log2 fold change with alvocidib was -0.051; with Tubastatin A, 0.089; in assay [1], -0.023; in the assay with defactinib, 0.069; in [2] it was 0.011; in the assay with encorafenib, 0.025. Also, the log2 fold change in [3] is -0.011; in the assay with alisertib, 0.023; in [4], -0.042; in the assay with gefitinib, -0.143.
